Source: PubChem BioAssay (National Center for Advancing Translational Sciences (NCATS))
A selection: hits, their analogues and other compounds. The true share with any hit is near 2.9%.
DRD3 antagonist: blocks the human D3 dopamine receptor; D3R cells, DiscoveRx beta-arrestin luminescence, antagonist mode; active compounds read low; max response, negative = inhibition, %; hit rate 2.5% among 360,000; in the data active means max response below about -50%; further: on the % scale 0 is the no-effect control and ±100 the full control effect
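Cells expressing the human receptor were seeded at 1500 cells/well, incubated overnight at 37 degrees C in 5% CO2, then exposed to library compounds with dopamine controls for 90 minutes at 37 degrees C before luminescent detection.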
D3 ag: activates the human D3 dopamine receptor. AID 652048. max activation, %. D3R DiscoveRx beta-arrestin cells, luminescence, 90 min. hit rate 0.58% among 410,000; in the data active means max activation above about 30%; further: 0% is about no effect
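Agonist mode: compounds and dopamine controls were applied to plated cells for 90 min at 37 degrees C after an overnight attachment at 1500 cells/well. Luminescent read-out followed 30 - 60 minutes at room temperature with DiscoveRx detection reagent.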
TRPML1 ag: agonists of human TRPML1 channel. Q9GZU1. TRPML1-expressing cells, Ca2+ dye fluorescence, FDSS. activation, % (concentration not given with the values). hit rate 0.12% among 410,000; in the data active means activation above about 50%; further: 0% is about no effect
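Agonist activity was taken from a 110 s kinetic Ca2+ dye read on the FDSS after pinning compounds onto TRPML1-DL cells. The cells were seeded at 1,500/well with Tet inducer, incubated about 16 h, then dye-loaded at room temperature.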
TRPML1 blocker: blocks the human TRPML1 channel; Q9GZU1; activity change, negative = inhibition, % (test concentration not listed); AID 624415; hit rate 0.02% among 390,000; TRPML1-inducible cells, Ca2+ dye fluorescence, FDSS; active compounds read low; inhibition of EC80 agonist-evoked calcium signal; in the data active means activity change below about -50%;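 further: stimulus is agonist 54-4 at its EC80 concentration; on the % scale 0 is the no-effect control and ±100 the full control effect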
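Tet-induced TRPML1-DL cells loaded with Ca8 no-wash calcium dye were read kinetically on FDSS. Compound addition was followed by EC80 agonist 54-4 (4 uM final); inhibition was read over 110 s.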
The depositor's hits bear a star; ? = inconclusive; · = not tested or not shown; ! = a repeat was not active.

SMILES	DRD3 antagonist	D3 ag	TRPML1 ag	TRPML1 blocker
Cc1ccc(C(c2nnnn2C(C)(C)C)N2CCC(C)CC2)cc1 (stereo not given)	-52*	-3	0	66
COc1ccccc1N1CCN(C(=O)COc2cccc3ccccc23)CC1	-1	0	1	-9
C=C1C=C(C(F)F)n2ncc(C(=O)N3CCN(c4ccccn4)CC3)c2N1	·	·	0	·
COc1ccc(N2CCN(C3CCCN(Cc4cccc(C)c4)C3)CC2)cc1 (stereo not given)	-24	-19	0	-8
CN1CCC(OC(c2ccccc2)c2ccccc2)CC1	0	-1	0	3
Cc1cc(C(=O)CSc2nncs2)c(C)n1-c1c(C)n(C)n(-c2ccccc2)c1=O	-95*	7	0	7
COc1ccc(S(=O)(=O)N2CCCCC2c2cc(C(=O)N3CCOCC3)no2)cc1 (stereo not given)	-96*	-7	0	·
c1ccc(N2CCN(c3ncnc4scc(-c5cccs5)c34)CC2)cc1	39	51*	19	-7
CCCc1cnc2c(c1SCC(=O)N1CCC(C)CC1)c(=O)n(C)c(=O)n2C	·	0	-1	-13
CC1=CC(C)(C)n2c(O)c(C3=NC(=S)NC3=O)c3cc(OC(=O)c4cccc5ccccc45)cc1c32	-58*	-16	0	42
CCSc1ncc(Cl)c(C(=O)N(Cc2ccccc2)c2ccc(OC)cc2)n1	·	-16	4	60
CCN(CC)CCC=C(c1cccs1)c1cccs1	-54*	-15	0	-10
Fc1cccc(Cl)c1Cn1c(-c2cccs2)nc2ccccc21	·	3	2	17
CCCCn1nnnc1C(CC)N1CCN(C/C=C/c2ccccc2)CC1 (stereo not given)	-68*	-16	0	·
C/C(=C\c1ccco1)CN1CCN(Cc2ccc(C)o2)C(CCO)C1 (stereo not given)	-70*	-16	-1	45
Cc1cc(=O)n2nc(N3CCC(C(=O)Nc4ccc(Br)c(C)c4)CC3)sc2n1	·	4	-1	4
Cc1csc(NC(=O)CSc2nncn2C)n1	-63*	-6	0	9
O=C(NNC(=S)Nc1ccccc1)Nc1ccccc1	-24	1	1	-4
COc1ccccc1CN1CCCC(C(=O)N2CCCCC2)C1 (stereo not given)	-24	-26	0	4
CCCCCCc1cc2cc(C(=O)Nc3ccccc3)c(=O)oc2cc1O	51	51*	0	17
COCCCNCCOc1ccccc1-c1ccccc1	-81*	-36	0	14
CN1CCc2c(sc(/N=C/c3c[nH]c4ccccc34)c2C#N)C1	?	-8	0	11
COc1ccc(OC)c(NC(=O)c2ccc(CN3CCc4ccccc4C3)cc2)c1	-109*	-13	·	·
CCCN(CCC)Cc1cc2ccccc2c2c1COC2	-64*	-13	0	-6
CS(=O)(=O)N1CCN(/[N+]([O-])=N/Oc2ccc([N+](=O)[O-])cc2[N+](=O)[O-])CC1 (tested in a mixture with another compound)	·	·	2	-16
SMILES	DRD3 antagonist	D3 ag	TRPML1 ag	TRPML1 blocker
CC(C)(C)n1ncc2c(=O)n(Cc3ccc(C(F)(F)F)cc3)cnc21	·	·	2	10
CC(C)(C)n1ncc2c(=O)n(Cc3cccc(Cl)c3Cl)cnc21	·	·	2	4
CCc1ccc2c(CN3CCN(S(=O)(=O)c4cccs4)CC3)cc(=O)oc2c1	-75*	-6	2	2
COc1ccc(C2CC(=O)NC(NC(=O)c3ccc(Br)cc3)=N2)c(OC)c1OC (stereo not given)	·	5	1	-7
CC(=C/c1ccccc1)/C=N/Nc1nc(N2CCCCC2)nc(N2CCCCC2)n1	15	32*	-1	0
CCn1cc(C(=O)NCc2ccccc2)c(=O)c2cc(S(=O)(=O)N3CCCCCC3)ccc21	·	-6	0	-12
CCC(Sc1nc2ccncc2[nH]1)C(=O)Nc1cc(Cl)ccc1C (stereo not given)	152	35*!	0	3
